CHX counter = affects cycloheximide protein synthesis inhibition readout, counter-screen | cell reporter, cycloheximide protein synthesis inhibition counterscreen | max response, % | actives 12% (n = 300,000) | AID 2314; in the data active means max response mostly above about 13%, no sharp cut-off; inactive means mostly below about 14%; further: read at 38.3 µM for the half of the compounds with a filed dose
Pf growth 96h = P. falciparum growth inhibition at 96 hour, primary screen for plastid delayed-death inhibitors; P. falciparum luciferase reporter growth, 96 h; Potency, µM (series often up to 28.7 µM), most hits filed as inhibitors; actives 6.9% (n = 320,000); AID 504834
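Cell-based qHTS: luciferase-tagged P. falciparum in erythrocytes (2% hematocrit, 0.05% parasitemia final) incubated with compounds for 96 hours, 37 C, 5% CO2; luciferase detection reagent then added and luminescence measured.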
Shiga toxin inh = blocks Shiga toxin action in Vero cells | Vero cells, Shiga toxin protein synthesis inhibition reporter | inhibition, % at 38.7 µM | actives 9.2% (n = 290,000) | AID 2315; in the data active means inhibition mostly above about 28%, no sharp cut-off; inactive means mostly below about 43%
NS1 inh = inhibitors of influenza NS1 protein function; Potency, µM (top dose mostly 46.1 µM); actives 0.4% (n = 270,000); calls by dose curve; further: actives are rising curves; nearly all actives have a fitted effect of over 50% in size
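S. cerevisiae expressing influenza A NS1, grown in glucose, washed, then diluted 1:100 into pH 6.0 -URA galactose medium with 23 nl compound. Growth recovery read as OD600; NS1-free strain serves as control.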
Pf growth 48h = inhibits P. falciparum growth in the first generation, 48 h; actives 5.9% (n = 310,000); Potency, µM (highest dose often 28.7 µM), most hits filed as inhibitors; P. falciparum luciferase growth in erythrocytes, 48 h
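Cell-based growth assay: transgenic P. falciparum expressing firefly luciferase, cultured in red cells within RPMI 1640 containing 0.5% w/v Albumax, 24 mM bicarbonate and gentamycin. A drop in luciferase activity indicates inhibition.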
Numbers stand for hits; n = inactive; u = inconclusive; x = no result shown; [ ] = remark or other dose. The list is not random: actives were taken first. Their share in the collection is about 21%. Unless noted, the call rests on the fitted dose curve; in most records, active means well fitted inhibition curve with a large enough effect; inconclusive means small, poorly fitted or top-dose-only effect, or another doubt; inactive means no such curve, though single readings can be large or run the other way.

SMILES	CHX counter	Pf growth 96h	Shiga toxin inh	NS1 inh	Pf growth 48h
S=C1NC(C23CC4CC(CC(C4)C2)C3)=CC(c2ccc3c(c2)OCO3)N1 (stereo unspecified)	n	u	n	x	4.1µM
O=C(Nc1ccc2nc(-c3cccnc3)[nH]c2c1)C12CC3CC(CC(C3)C1)C2	n	n	n	n	11.7µM
CCc1ccc(NC(=O)NCCN2CCCCC2)cc1	n	n	n	n	n
COc1ccc(N=Cc2cccc(C)c2O)cc1Cl	n	n	n	n	n
COc1cc(C(=O)OCC(=O)NCCCc2ccccc2)ccc1OCC(C)C	n	5.86µM	n	n	u
O=C(/C=C/c1ccc(F)cc1)Nc1ccc(S(=O)(=O)N2CCOCC2)cc1	n	u	n	n	10µM
CCn1cc(C(=O)NCCCO)c(=O)c2cc(F)c(N3CCN(C)CC3)cc21	n	u	n	n	n
CCCCCCOc1ccc(/C=C/C(=O)N2CCOCC2)cc1OC	n	n	n	n	n
CCOc1cccc(C(=O)Nc2cc(-c3nn4c(C)nnc4s3)ccc2C)c1	n	n	n	n	n
COc1ccc(CC(=O)N2CCCc3ccccc32)cc1	53.8	u	99.2	n	n
Cc1ccc2c(c1)c1nc3ccccc3nc1n2C	19.0	n	n	n	n
Cc1cc(C)nc(/N=C(\N)Nc2ccc3c(c2)OCCO3)n1	n	n	n	n	u
O=C1c2ccccc2C(=O)N1CCCc1nc(-c2ccccn2)no1	22.7	x	83.9	u	n
CC1=N/C(=C/c2cc(Br)cc(Br)c2O)C(=O)O1	n	u	n	n	n
Cc1ccc(C(=O)c2no[n+]([O-])c2C(=O)c2ccc(C)cc2)cc1	n	n	n	n	n
CCOC(=O)N1CCN(S(=O)(=O)c2ccc(F)c(C(=O)Nc3cccc(Cl)c3C)c2)CC1	n	n	n	n	12µM
CN(CC(=O)Nc1c(F)cccc1F)Cc1cccs1	14	n	n	n	n
O=C(N/N=C/c1ccoc1)c1ccccc1O	29	n	n	n	n
Cc1cccc(C(=O)NCc2nnc(SCC(=O)NC3CCCC3)n2C)c1	n	n	n	n	n
C[C@@H](OC(=O)N(C)Cc1ccccc1)[C@H]1O[C@]2(C)CCCC[C@H]1O2	x	n	x	x	n
O=[N+]([O-])c1ccc(Sc2cccc3cccnc23)c([N+](=O)[O-])c1	19	x	n	n	n
CC(Cc1ccccc1)NC(=O)c1cc2ccccc2o1 (stereo unspecified)	59	n	141	n	n
COc1cc(Cl)c(C)cc1NC(=O)c1cccc(OC)c1OC	30	u	n	n	u
CCOC(=O)CS(=O)(=O)c1ccccc1	n	n	n	n	2.9µM
COc1ccc(OCCOC(=O)C(C)NS(=O)(=O)c2ccc(NC(C)=O)cc2)cc1 (stereo unspecified)	x	n	x	x	n
SMILES	CHX counter	Pf growth 96h	Shiga toxin inh	NS1 inh	Pf growth 48h
CCCOc1cc(N(CC)CC)ccc1/C=C(/C#N)c1nc2ccc(C)cc2[nH]1	n	2.62µM	n	n	7.38µM
Cc1ccc(NC(=O)c2ccc3nccnc3c2)c(C)c1	23	n	31	n	n
O=C1NC2CCc3nc4ccccc4c(=O)n3C2=Nc2ccccc21 (stereo unspecified)	n	12µM	n	n	n
CCOC(=O)C1=C(O)c2ccccc2C(=O)/C1=C\c1ccc(CC)cc1	31	u	58	n	3.3µM
COc1ccccc1/C=N/NC(=O)CSc1ccc2ccccc2n1	25	n	70	n	n[0.00184 µM]
COc1ccc(-c2cc(C(=O)Nc3ccc(OC)c(OC)c3)no2)cc1	n	u	n	n	n
COCCNC(=O)/C(C#N)=C/c1ccc2c(c1)OCO2	19.1	u	41.4	n	n
CCc1noc(N)c1C(=O)Nc1ccc(F)c(Cl)c1	n	n	n	n	n
Cc1cccc(-c2cc3nc(-c4ccccc4)cc(N4CCC5(CC4)OCCO5)n3n2)c1	n	n	n	n	u
CCC(C)C(NC(N)=O)C(=O)Nc1ccc(OCc2ccccc2)cc1 (stereo unspecified)	22	n	26	n	n
CC1CCCCC1NC(=O)COC(=O)CNC(=O)c1cccc(F)c1 (stereo unspecified)	n	n	n	x	n
CCCCNC(=S)N/N=C/c1ccccc1F	15.9	n	n	n	n
Cc1ccc(OCCn2ncc3ccccc3c2=O)c(C)c1	15	n	n	n	n
C=CCn1cc(C(=O)NCc2ccco2)c(=O)c2cc(S(=O)(=O)N3CCCCCC3)ccc21	n	u	n	n	u
CC1CCc2c(sc(/N=C/N(C)C)c2C#N)C1 (stereo unspecified)	37	n	60	n	n
